Test [1] in a line: reducers of endogenous Her2 protein level, primary screen, SKBR3 breast tumor cells, AlphaScreen, ATP viability (AID 461;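 active means Her2 level under about 52% in both replicate screens, with viability over 70% of control, limit read from the data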;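 on Her2 level: lower value means less Her2 protein in the cells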;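 on viability: percent of carrier control wells set as 100% viability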). To be noted: 18-24 h, measured here: SKBR3 viability, ATP luminescence, at 10 µM. Background: Alpha assays give light when donor and acceptor beads are brought close together.
Test [2] addresses Receptor tyrosine-protein kinase erbB-2 (Homo sapiens) (UniProt P04626). Described as above. The note with it: 18-24 h, at 10 µM, stronger effect = lower value.
The nature of test [3]: SK-BR-3 cell growth inhibitors, pilot screen, 24 h, human (AID 572;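 active means viability at or below 10% of carrier control in both of two separate runs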;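 further: compound exposure lasted between 18 and 24 h rather than exactly 24 h; 100% = carrier-treated control wells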). The note with it: SK-BR-3 viability, CellTiter-Glo luminescence, at 10 µM, stronger effect = lower value.
The nature of test [4]: HUVEC growth inhibition – cell-based, human, primary screen (AID 575;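 active means viability at or below 30% in both replicate assays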;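 further: 100% = median of untreated cell wells with 0.1% DMSO on each plate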). The note with it: HUVEC proliferation, CellTiter-Glo luminescence, 72 h; at 10 µM; stronger effect = lower value. In general terms: Cellular ATP, detected with luciferase, serves as a proxy for viable cell number.
Test [5] in a line: growth inhibitors of H69AR lung tumor, primary screen, human, duplicate replicates (AID 580).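 Further: 100% = mean luminescence of untreated wells and 0% = no signal.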 The note with it: H69AR lung tumor cells viability, ATP luminescence, 72 h; at 10 µM; stronger effect = lower value.
A short description of test [6]: reversal of MRP1-mediated doxorubicin resistance, pilot screen, H69AR cells, doxorubicin co-treatment (AID 601;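 active means viability loss from added drug above about 55%, and viability with drug at most 40%, in both replicates, limit read from the data, passing the limit was not always enough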). To be noted: CellTiter-Glo, 72 h, at 10 µM; for differential viability (reversal): stronger effect = higher value.
Test [7] in a line: 384-well plate pilot, post-Golgi transport modulator project, inhibition of yeast transport mutant growth (AID 636; in the data active means inhibition above about 31%). The note with it: absorbance 615 nm, about 18 h, stronger effect = higher value.
The nature of test [8]: growth suppression of yeast trafficking mutant, preliminary HTS, modulators of trafficking downstream of Golgi apparatus project, 1536-format plate, OD 615 nm (AID 637; in the data active means inhibition above about 30%). To be noted: yeast transport mutant growth, absorbance 615 nm, 18 h; stronger effect = higher value.
A short description of test [9]: OD615 S. cerevisiae growth inhibition, permissive medium, pilot counter-assay, permissive growth control for S. cerevisiae lifespan shortening project (AID 705;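 active means growth inhibition above 25% in both replicates, a cutoff set 3 SD above the mean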). To be noted: OD615, 24 h, at 10 µM, stronger effect = higher value.
A short description of test [10]: Restrictive medium S. cerevisiae growth inhibition, OD615, pilot screen of yeast lifespan reduction project, restrictive growth control (AID 706;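 active means growth inhibition above a set limit, 3 SD over mean compound inhibition, in both replicates, cut at about 43% in these data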;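 further: modified DeaD lifespan yeast strain shifted to restrictive glucose medium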). To be noted: OD615, 48 h, at 10 µM, stronger effect = higher value.
The nature of test [11]: viability gain of MRP-1-high H69AR cells under doxorubicin, pilot screen, MRP-1 activator project, CellTiter-Glo, duplicate (AID 807;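 active means viability increase at or above a cutoff of the median across tested compounds plus 3 SD, cut at about 8.5% in these data, passing the limit was not always enough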;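 further: compound pretreatment 18-22 h then 72 h combined with doxorubicin; 0% = doxorubicin alone and 100% = vehicle without doxorubicin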). To be noted: H69AR viability with doxorubicin, CellTiter-Glo luminescence; at 10 µM; stronger effect = higher value.
Test [12] in a line: growth suppression of beta-catenin knockout HCT116, pilot screen, human colon tumor cells (AID 823;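 active means cell viability at or below a set limit in both duplicate runs, the limit being the all-compound median minus 4 SD, cut at about 23% in these data, passing the limit was not always enough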;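 further: 0% = wells killed by 20 µM Hyamine and 100% = untreated DMSO cell wells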). The note with it: CellTiter-Glo, 60 h, at 10 µM, stronger effect = lower value.
Test [13] is described as follows: growth suppression of PTEN-deleted HCT116, pilot screen, cell-based, HCT116 clonal line, CellTiter-Glo (AID 824;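 active means viability at or below 27.92% in each of two runs, the all-compound median minus 4 SD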;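 further: 0% = 20 µM Hyamine control and 100% = vehicle cell control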). The note with it: 60 h, at 10 µM, stronger effect = lower value.
Test [14] in a line: inhibitors of the yeast RAM network, pilot screen, dse1pr::URA3 reporter, 5-FOA selection (AID 869;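 active means inhibition over a set limit, the all-compound mean plus 3 SD, in both replicate runs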;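 further: 0% = DMSO wells with no growth and 100% = 10 µM 1-NA-PP1 with full growth; RAM network block rescues cells from 5-FOA so hits raise OD615 growth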). To be noted: S. cerevisiae dse1pr::URA3 5-FOA growth, OD615, 2 d; at 10 µM; stronger effect = higher value; strain carries analog-sensitive mutant Cbk1 kinase.
Test [15] can be described thus: RAM signaling pathway blockade in yeast – S. cerevisiae, Pdr1DBD-CYC8 efflux-inhibited sensitized strain, primary screen (AID 1298;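 active means RAM network inhibition above 8.4% in each of two replicates, 3 SD over the compound average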;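 further: 0% = DMSO untreated cells without growth and 100% = 10 µM 1-NA-PP1 full growth; higher means more yeast growth rescued from 5-FOA killing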). The note with it: S. cerevisiae cbk1-as DSE1-URA3 strain, 5-FOA growth OD615, 2 d; at 50 µM; stronger effect = higher value.
[16] abbreviates: H69AR cells + 2 uM doxorubicin, measured here: viability with 2 uM doxorubicin, stronger effect = lower value.
Where [17] appears, read: H69AR cells, compound alone cytotoxicity.

Results filed as inconclusive are left out. Active and inactive are the calls of the source.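 How the source made its calls, unless noted: active means viability at or under a set limit in both replicates, limit being median viability minus 3 SD (cut at about 48% in these data, passing the limit was not always enough); inconclusive means at or under the limit in just one replicate; inactive means at or above the limit in both replicates.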

Sequence of Receptor tyrosine-protein kinase erbB-2 (Homo sapiens) (P04626 whole entry, looked up): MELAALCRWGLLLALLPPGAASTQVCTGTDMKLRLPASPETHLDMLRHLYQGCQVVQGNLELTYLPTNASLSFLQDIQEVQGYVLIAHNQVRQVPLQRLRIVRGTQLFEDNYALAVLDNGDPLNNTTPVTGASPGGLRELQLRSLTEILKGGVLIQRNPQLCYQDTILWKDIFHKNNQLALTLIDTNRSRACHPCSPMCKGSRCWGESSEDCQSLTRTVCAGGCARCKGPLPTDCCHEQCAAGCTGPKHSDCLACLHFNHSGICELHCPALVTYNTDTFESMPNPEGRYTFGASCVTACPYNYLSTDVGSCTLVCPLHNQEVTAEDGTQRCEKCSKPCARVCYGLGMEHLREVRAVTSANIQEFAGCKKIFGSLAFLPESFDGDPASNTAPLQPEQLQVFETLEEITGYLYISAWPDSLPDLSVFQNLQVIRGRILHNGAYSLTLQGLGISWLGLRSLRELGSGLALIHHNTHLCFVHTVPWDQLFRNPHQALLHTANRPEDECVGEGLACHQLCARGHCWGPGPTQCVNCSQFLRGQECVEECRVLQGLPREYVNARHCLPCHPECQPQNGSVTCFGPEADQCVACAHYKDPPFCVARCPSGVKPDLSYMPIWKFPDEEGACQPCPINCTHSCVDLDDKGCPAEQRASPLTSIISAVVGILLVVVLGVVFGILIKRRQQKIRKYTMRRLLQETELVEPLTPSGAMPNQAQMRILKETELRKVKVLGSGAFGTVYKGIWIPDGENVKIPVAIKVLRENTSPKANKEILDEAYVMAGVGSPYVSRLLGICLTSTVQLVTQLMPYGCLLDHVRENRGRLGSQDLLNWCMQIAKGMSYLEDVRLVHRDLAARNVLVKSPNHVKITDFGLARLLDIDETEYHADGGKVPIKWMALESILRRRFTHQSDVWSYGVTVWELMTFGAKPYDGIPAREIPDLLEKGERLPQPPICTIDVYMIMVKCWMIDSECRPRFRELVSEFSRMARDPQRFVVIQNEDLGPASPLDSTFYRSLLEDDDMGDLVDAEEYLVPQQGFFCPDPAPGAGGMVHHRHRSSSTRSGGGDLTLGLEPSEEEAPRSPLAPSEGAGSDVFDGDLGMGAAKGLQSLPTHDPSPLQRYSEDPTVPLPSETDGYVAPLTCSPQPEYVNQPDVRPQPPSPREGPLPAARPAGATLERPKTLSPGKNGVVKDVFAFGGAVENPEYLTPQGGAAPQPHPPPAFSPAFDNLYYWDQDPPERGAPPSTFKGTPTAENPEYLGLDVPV

Broadly, the viability is a read-out of living cells in per cent, often relative to untreated cells. In general, inhibition refers to the change of the read-out against control, counted positive when it falls. `CCOc1ccc(N2C(=O)CC(N3CC(C)OC(C)C3)C2=O)cc1` (centres undefined): the viability in test [1] was 97%; in test [3], 97% (inactive); in [4] it was 100% (inactive); in test [5], 89.2% (inactive); in [6] (setting [16]), 91.4%; in [6] (setting [17]), 89.2%. The viability in test [12] was 105% (inactive); in test [13] it was 98.8% (inactive). Moreover, in [2], the Her2 level was 93% (inactive). For the same molecule, the differential viability (reversal) in test [6] (H69AR cells + 2 uM doxorubicin) was -2.21% (inactive). Further, the inhibition in [7] is -3.72% (inactive); in test [8], 1.33% (inactive); in test [14], 1.47% (inactive). The growth inhibition in test [9] is -17.2% (inactive); in [10], -10.4% (inactive). For the same molecule, in test [11], the viability increase was -1.01% (inactive). Moreover, the RAM network inhibition in [15] is 2.33% (inactive).

In the case of `Cn1c(=O)oc2cc(S(=O)(=O)N3CCCC(C(=O)NCC4COc5ccccc5O4)C3)ccc21` (centres undefined), the viability was 77% in test [1]; 77% (inactive) in [3]; 83.6% (inactive) in [4]; 94% (inactive) in [5]; 90.9% in test [6] (setting [16]); 94% in test [6] (setting [17]). The viability in test [12] was 86% (inactive); in test [13], 90.4% (inactive). In test [2], the Her2 level was 79.5% (inactive). Further, the differential viability (reversal) in test [6] (H69AR cells + 2 uM doxorubicin) was 3.15% (inactive). Also, the inhibition in test [7] was 0.8% (inactive); in test [8], -2.79% (inactive); in [14], 0.04% (inactive). The growth inhibition in test [9] was -11.9% (inactive); in test [10], -20.4% (inactive). The viability increase in [11] was 3.09% (inactive). Also, the RAM network inhibition in test [15] was 4.73% (inactive).

In the case of `O=C(O)c1ccc(-c2ccc(O)c(F)c2)cc1`, the viability in test [1] was 94%; in test [3], 94% (inactive); in test [4], 92.8% (inactive); in [5] it was 82.9% (inactive); in test [6] (setting [16]), 88.6%; in [6] (setting [17]) it was 82.9%. Besides, the figures for the viability in [12] and in [13] were 99.3% (inactive) and 97.4% (inactive), respectively. Further, the Her2 level in [2] was 167% (inactive). The differential viability (reversal) in [6] (H69AR cells + 2 uM doxorubicin) was -5.75% (inactive). In addition, the inhibition was -0.4% (inactive) in [7], 1.5% (inactive) in test [8] and -0.17% (inactive) in test [14]. For the same molecule, the growth inhibition in test [9] is -8.37% (inactive); in test [10], 12.1% (inactive). For the same molecule, the viability increase in [11] is -2.66% (inactive). The RAM network inhibition in test [15] is -2.4% (inactive).

Take `Cc1csc(NC(=O)C(Cc2ccccc2)n2cccc2)n1` (centres undefined): the viability in test [1] is 91.5%; in test [3], 91.5% (inactive); in test [4], 101% (inactive); in test [5], 87.6% (inactive); in test [6] (setting [16]) it was 82.4%; in [6] (setting [17]), 87.6%. For the same molecule, the values for the viability in test [12] and in test [13] were 73.8% (inactive) and 73.1% (inactive), respectively. In addition, in test [2], the Her2 level was 87% (inactive). Besides, in test [6] (H69AR cells + 2 uM doxorubicin), the differential viability (reversal) was 5.21% (inactive). Moreover, the inhibition in test [7] was -3.73% (inactive); in test [8], 6.56% (inactive); in test [14] it was 1.32% (inactive). For the same molecule, the growth inhibition in test [9] was -13.9% (inactive); in test [10], -8.47% (inactive). Moreover, in [11], the viability increase is -5.96% (inactive). In [15], the RAM network inhibition was 6.15% (inactive).

As for `Cc1ccc2cccc(SCC(=O)N3CCOCC3)c2n1`, the viability was 103% in test [1]; 103% (inactive) in test [3]; 61% (inactive) in [4]; 90.7% (inactive) in [5]; 91.2% in [6] (setting [16]); 90.7% in test [6] (setting [17]). For the same molecule, the viability in [12] is 98.9% (inactive); in test [13] it was 101% (inactive). Further, the Her2 level in test [2] was 89.5% (inactive). Moreover, the differential viability (reversal) in [6] (H69AR cells + 2 uM doxorubicin) was -0.48% (inactive). Further, the values for the inhibition in test [7], in test [8] and in [14] were -4.03% (inactive), -3.5% (inactive) and 2.27% (inactive), respectively. Moreover, the growth inhibition is 2.63% (inactive) in [9] and 24.3% (inactive) in test [10]. Moreover, in test [11], the viability increase was -2.53% (inactive). Besides, the RAM network inhibition in test [15] was 1.88% (inactive).

As for `CCOc1ccc(N(C(C)C(=O)NC2CCCCCC2)S(C)(=O)=O)cc1` (centres undefined), the viability was 90.5% in test [1]; 90.5% (inactive) in test [3]; 101% (inactive) in [4]; 94.1% (inactive) in test [5]; 92.7% in test [6] (setting [16]); 94.1% in test [6] (setting [17]). The viability in [12] is 100% (inactive); in [13] it was 90.6% (inactive). In addition, the Her2 level in test [2] was 98.5% (inactive). Also, the differential viability (reversal) in test [6] (H69AR cells + 2 uM doxorubicin) was 1.44% (inactive). Further, the inhibition in [7] is -2.69% (inactive); in test [8], -3.83% (inactive); in [14], 2.62% (inactive). Further, the growth inhibition is -1.18% (inactive) in test [9] and -21% (inactive) in [10]. The viability increase in test [11] was -2.2% (inactive). Besides, in [15], the RAM network inhibition is 6.94% (inactive).

With `CC(=O)Nc1cc(N2C(=O)CCC2=O)ccc1Cl`, the viability in [1] is 93%; in [3], 93% (inactive); in test [4] it was 110% (inactive); in test [5], 103% (inactive); in test [6] (setting [16]) it was 90.5%; in [6] (setting [17]) it was 103%. Moreover, the viability was 102% (inactive) in test [12] and 103% (inactive) in test [13]. Also, in test [2], the Her2 level is 97% (inactive). The differential viability (reversal) in test [6] (H69AR cells + 2 uM doxorubicin) was 12.4% (inactive). The inhibition is 0.4% (inactive) in test [7], 6.45% (inactive) in test [8] and 1.19% (inactive) in test [14]. Further, the values for the growth inhibition in [9] and in test [10] were -10.2% (inactive) and -12.5% (inactive), respectively. Also, the viability increase in [11] is -1.29% (inactive). In addition, in test [15], the RAM network inhibition was 1.88% (inactive).

Source of the values: PubChem BioAssay.
